Format in all cases: functional
Test [1] concerns the target Solute carrier family 2, facilitated glucose transporter member 1 (Homo sapiens) (UniProt P11166). The experiment in a line: ST_JUDE_LEISH: Cytotoxicity at 2uM final concentration against transgenic Leishmania Mexicana promastigotes LmGLUT1 that are glucose transport deficient and complemented with the human glucose transporter GLUT1. Activity is measured by DNA content using SYBR green in vitro.

Test [2] addresses Hexose transporter 1 (Plasmodium falciparum) (UniProt O97467). The experiment in a line: ST_JUDE_LEISH: Cytotoxicity at 2uM final concentration against transgenic Leishmania Mexicana promastigotes LmPfHT that are glucose transport deficient and complemented with the Plasmodium falciparum hexose transporter. Activity is measured by DNA content using SYBR green in vitro.
The target in test [3] is Glucose transporter (Leishmania mexicana) (UniProt O61059). The experiment in a line: ST_JUDE_LEISH: Cytotoxicity at 2uM final concentration against transgenic Leishmania Mexicana promastigotes LmGT2 that are glucose transport deficient and complemented with the L. Mexicana glucose transporter 2. Activity is measured by DNA content using SYBR green in vitro.

Experimental findings from ChEMBL document CHEMBL3433997, “St. Jude Leishmania screening dataset” (2016) are described below.

Each structure is given as a SMILES string.

Sequence of Solute carrier family 2, facilitated glucose transporter member 1 (Homo sapiens) (P11166 whole entry): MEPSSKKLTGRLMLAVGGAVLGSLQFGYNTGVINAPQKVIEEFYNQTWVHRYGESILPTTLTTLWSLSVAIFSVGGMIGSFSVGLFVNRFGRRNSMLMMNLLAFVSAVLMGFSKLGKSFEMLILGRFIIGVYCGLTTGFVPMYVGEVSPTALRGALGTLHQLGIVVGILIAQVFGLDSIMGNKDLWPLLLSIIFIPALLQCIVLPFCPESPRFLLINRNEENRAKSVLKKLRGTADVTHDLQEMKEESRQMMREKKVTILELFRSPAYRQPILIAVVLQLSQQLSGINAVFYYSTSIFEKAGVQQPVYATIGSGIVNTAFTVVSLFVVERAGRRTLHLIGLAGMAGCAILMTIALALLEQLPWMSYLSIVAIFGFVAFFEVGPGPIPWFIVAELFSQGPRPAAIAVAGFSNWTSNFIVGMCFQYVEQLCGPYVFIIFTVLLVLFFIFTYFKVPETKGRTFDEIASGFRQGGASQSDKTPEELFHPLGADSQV

By inhibition is commonly meant the relative decrease from the control value, in per cent. In the case of `Cc1cc(NC(=O)c2cccs2)ccc1OC1CCN(Cc2ccc(C#N)cc2)CC1`, the inhibition in test [1] is -0.77%; in test [2] it was 1.49%; in test [3], -0.42%.
The like results for `O=C(Nc1ccccc1)N(Cc1cccc(-c2ccc(CNCc3ccc4c(c3)OCO4)cc2)c1)C1CCN(Cc2ccccc2)CC1` were, in that order, 2.89%, 4.07% and 2.52%.
The corresponding values for `Cc1cc(N[C@@H](Cc2ccccc2)C(=O)NCCOc2ccccc2)nc(NCCc2cccs2)n1` are 8.11%, 7.52% and 6.47%.
The corresponding values for `CC1(C)N=C(N)N=C(N)N1c1ccc(I)cc1` are 5.79%, 5.57% and 6.6%.
For `CN(C)c1ccc(C=Cc2ccc3ccccc3n2)c(Cl)c1`, the results for the inhibition in test [1], in test [2] and in test [3] were 91.5%, 83.8% and 85.2%, respectively.
The like results for `Cn1ccnc1CNC(=O)c1ccc(-c2cccc(-c3nc4cc(C(F)(F)F)ccc4[nH]3)c2)cc1` were, in that order, 1.73%, 0.7% and 0.2%.
The like results for `CCCN(CC1CC1)c1ncc(-c2cccc(CNCc3ccccc3O)c2)cn1` were, in that order, -1.8%, -2.3% and -1.63%.
The corresponding values for `Cc1cc(Nc2cccc(C(F)(F)F)c2)nc(N)n1` are 0.43%, 0.91% and 1.19%.
Regarding `CC[C@H](C)CNC(=O)c1cncc(-c2ccc(CNCCOc3ccccc3)cc2)c1`, the inhibition is 1.83% in test [1], 2.11% in test [2] and 1.09% in test [3].
The like results for `O=C(Nc1ccc2c(ccn2C2CCCN(Cc3cc(F)cc(F)c3F)CC2)c1)c1ccco1` (centres undefined) were, in that order, 1.97%, -3.49% and 2.17%.
For the compound `CC(=O)Nc1ccccc1OCc1cc2cc(C(=O)N3CCC(N4C(=O)OCc5ccccc54)CC3)ccc2o1`, the inhibition is 4.21% in test [1], 2.89% in test [2] and 4.49% in test [3].
As to `CCCCOP(=O)(OCCCC)C(=Cc1ccc(O)c2ccccc12)P(=O)(OCCCC)OCCCC`, the inhibition is 5.02% in test [1], 4.67% in test [2] and 5.24% in test [3].
The like results for `Clc1ccc(CNc2nc(NCCc3c[nH]cn3)nc(NC3CCCCC3)n2)cc1` were, in that order, 0.15%, -1.21% and -0.72%.
The corresponding values for `Cc1cnc(C(=O)Nc2cccc(-c3cccc(-c4nc5cc(F)ccc5[nH]4)c3)c2)cn1` are 8.32%, 5.55% and 5.18%.
The corresponding values for `CC1CCCC(NC(=O)CCOc2ccccc2)C1` (centres undefined) are 7.23%, 6.34% and 6.88%.
`COc1ccc(N2CCN(CCCNC(=O)c3ccc(NC(=O)c4cc(Cl)cc(Cl)c4)cc3)CC2)c(OC)c1`: the results for the inhibition in test [1], in test [2] and in test [3] were 4.49%, 0.82% and 3.87%, respectively.
In the case of `CN(C)c1ccc(CN2CCC(NC(=O)c3ccc(-c4ccccc4Cl)s3)CC2)cc1`, the figures for the inhibition in test [1], in test [2] and in test [3] were 2.51%, 1.07% and 1.76%, respectively.
The corresponding values for `COc1ccc2ncc(C#N)c(CCN3C[C@H](CNCc4ccccc4)[C@H](O)C3)c2n1` are 3.18%, 3.76% and 2.91%.
On to `N#Cc1cccc(Nc2nccc(Nc3ccc(Oc4ccccc4)cc3)n2)c1`, for which the results for the inhibition in test [1], in test [2] and in test [3] were 6.87%, 5.4% and 0.2%, respectively.
Consider `C(=N\Nc1nccc2sc(-c3ccccc3)cc12)/c1cccnc1`, for which the inhibition in test [1] was determined as 4.32%; in test [2], 3.5%; in test [3], 3.16%.
The like results for `CCOC(=O)c1ccc(OCCOc2ccccc2)cc1` were, in that order, -0.36%, 1.04% and 0.6%.
The like results for `NC1=NC(c2ccccc2)(c2ccccc2)C(=O)N1CCCCc1ccccc1` were, in that order, -0.67%, 0.44% and -1.44%.
The like results for `Cc1ccc(S(=O)(=O)NC2=NC(=N)N(OCc3ccc(Cl)c(Cl)c3)C(C)(C)N2)cc1` were, in that order, 12.6%, 13.6% and 13.9%.
With `CC(C)CCN1CCCN(Cc2cccc(NC(=O)c3ccc(-c4ccccc4)cc3)c2)CC1`, the values for the inhibition in test [1], in test [2] and in test [3] were 2.17%, 0.14% and -0.09%, respectively.
The corresponding values for `Cc1cc(C(F)(F)F)n2nc(C(=O)N(Cc3cncn3Cc3cccc(F)c3)CC3CC3)cc2n1` are -0.1%, -0.07% and 2.14%.
The like results for `COc1ccc2nccc(CCN3CC(O)C(CNCc4ccc5c(n4)NC(=O)CS5)C3)c2n1` (centres undefined) were, in that order, 3.43%, 3.49% and 4.07%.
The like results for `O=C(NC1CCCCC1)c1csc(C2CCCN(C(=O)c3ccc(O)c(-c4cccc(C(F)(F)F)c4)c3)C2)n1` (centres undefined) were, in that order, 0.87%, 1.44% and -0.33%.
With `CC(Cc1ccc(C(=O)OCCOC(=O)c2ccc(CC(C)NCC(O)c3cccc(C(F)(F)F)c3)cc2)cc1)NCC(O)c1cccc(C(F)(F)F)c1` (centres undefined), the figures for the inhibition in test [1], in test [2] and in test [3] were 1.7%, -0.31% and 2.65%, respectively.
The like results for `Oc1ccccc1CN1CCCC(COC(c2ccc(F)cc2)c2ccc(F)cc2)C1` (centres undefined) were, in that order, 3.68%, 3.28% and 0.55%.
The like results for `CNS(=O)(=O)c1ccc(NC(=O)c2cc(-c3cccnc3)nc3ccc(Br)cc23)cc1` were, in that order, 2.58%, 2.73% and 3.77%.
The corresponding values for `CCN(CC)CCN(Cc1ccc(-c2ccc(C(F)(F)F)cc2)cc1)C(=O)Cn1c(CCc2ccc(F)cc2)nc(=O)c2ccccc21` are 2.98%, 2.96% and 3.33%.
For the compound `CC(C)n1ncc2c(C(=O)N3CCCc4ccccc43)cc(-c3ccccc3)nc21`, the inhibition in test [1] amounted to 4.46%; in test [2], 2.95%; in test [3] it was 3.97%.
The like results for `CO/C(=C\C=C\c1cc2cc(Cl)c(Cl)cc2[nH]1)C(=O)NCCCNC12CC3CC(CC(C3)C1)C2` were, in that order, 3.15%, 1.55% and 0.89%.
The corresponding values for `CC(C)CN1C(=O)c2ccc(C(=O)Nc3nccs3)cc2C1=O` are 1.07%, 1.52% and 3.65%.
With `Cc1cc(NCCC(=O)NCCOc2ccccc2)nc(NCCc2ccccc2)n1`, the inhibition in test [1] is 7.78%; in test [2] it was 5.18%; in test [3] it was 0.66%.
The like results for `CCOc1ccc(NC(=O)c2ccc(CN3CCCN(Cc4cccc(O)c4)CC3)cc2)cc1` were, in that order, 3.91%, 3.89% and 4.11%.
The like results for `CCCCNC(=O)[C@H](CC1CCCCC1)NC(=O)c1ccc(O)c(-c2cccc(C(F)(F)F)c2)c1` were, in that order, 2.16%, 3.75% and 3.61%.
`CN(c1ccc(NC(=O)Nc2cc(C(F)(F)F)ccc2F)cc1)c1ccnc(NCCN2CCOCC2)n1`: the inhibition amounted to 7.88% in test [1], 18.5% in test [2] and 0.14% in test [3].
Consider `COc1cc(-c2nc3c4ccccc4c4ccccc4c3[nH]2)cc(OC)c1OC`, for which the inhibition in test [1] stood at 1.82%; in test [2] it was 1.28%; in test [3], 1.58%.
The corresponding values for `CCCc1nc2c(N3CC(NC(=O)/C=C/c4ccccc4)C3)cccc2n1C1CC1` are 9%, 7.28% and 8.19%.
The corresponding values for `C=CCN1C(=O)CN(S(=O)(=O)c2ccc(-n3nc(C)cc3C)cc2)C1=S` are 3.32%, 3.89% and 2.49%.
The corresponding values for `COc1c(C2CCN(CCCCNC(=O)c3ccc(-c4ccc(C#N)cc4)cc3)CC2)ccc2c1C(C)(C)CCC2(C)C` are 1.57%, 2.62% and -0.67%.
In the case of `CCNc1cc(C(=O)N[C@@H](Cc2ccccc2)[C@H](O)CNCc2cc(OC)cc(OC)c2)cc(N2CCCC2=O)c1`, the inhibition was found to be 7.69% in test [1], 9.03% in test [2] and 6.42% in test [3].
For `CCCC1CCNC(C(O)c2ccnc3ccc(OC)cc23)C1` (centres undefined), the inhibition was found to be 1.89% in test [1], 1.16% in test [2] and 2.16% in test [3].
The like results for `O=C(/C=C/c1ccc(Cl)c(Cl)c1)NCCCCCCN1CCN(C(=O)Nc2ccc(C(F)(F)F)cc2)CC1` were, in that order, 2.86%, 3.11% and 3.19%.
The like results for `Cc1ccc(NC(=O)c2ccc3nccnc3c2)cc1OC1CCN(Cc2ccc(F)cc2)CC1` were, in that order, 10.6%, 11.1% and 10.5%.
For `Cc1n[nH]c2cc(F)c(-c3cc(OC[C@@H](N)Cc4ccccc4)cnc3-c3ccoc3)cc12`, the inhibition in test [1] amounted to 10.8%; in test [2] it was 16.1%; in test [3] it was 6.42%.
`CCc1cc([C@H]2O[C@@H](n3cnc4c(NCC(c5ccccc5)c5ccccc5)nc(NCCNc5ccccn5)nc43)[C@H](O)[C@@H]2O)on1`: the inhibition in test [1] was -1.61%; in test [2], -0.53%; in test [3], -2.53%.
